Screens: PubChem, several laboratories
BJeLR viability: MLPCN primary cell-based screen for lethality selective to Ras in HRASV12 cells | BJeLR (HRASV12) viability, CellTiter-Glo ATP luminescence, 48 h | inhibition, % (test concentration not listed) | 300,000 tested, 0.17% active | AID 1554, 2009; in the data active = inhibition above about 50%
3CLpro inhibitor: SARS-CoV 3CLpro protease inhibitors, primary screen, biochemical, quenched FRET | recombinant SARS-CoV 3CLpro, quenched FRET peptide cleavage | inhibition, % at 6 µM | 290,000 tested, 0.14% active; in the data active = inhibition above about 12%
PriA SSB inh: inhibitors of Klebsiella pneumoniae PriA binding to SSB C-terminal tail, primary screen, biochemical, AlphaScreen; PriA–SSB C-terminal tail interaction (Klebsiella pneumoniae); AlphaScreen SSBct-PriA binding, biotinylated peptide; inhibition, % at 33 µM; 430,000 tested, 0.6% active; in the data active = inhibition mostly above about 37%, no sharp cut-off; inactive = mostly below about 20%;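 also: plate controls were negative control peptide for no effect and reference peptide for full effect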
The depositor's hits bear a star; / = no result shown. An excerpt weighted towards active compounds, which were near 0.78% of everything screened.

SMILES	BJeLR viability	3CLpro inhibitor	PriA SSB inh
COc1ccc(C)cc1NC(=O)CSc1nncc(=O)[nH]1	/	/	-7
CN(C)S(=O)(=O)Nc1ccc(-c2csc(Nc3ccccc3Cl)n2)cc1	/	/	-13
O=C(Cc1ccc(Cl)cc1)NCCCn1ccnc1	1	5	8
Nc1nc(CCl)nc(N(c2ccccc2)c2ccccc2)n1	65*	4	1
CCc1ccc(Nc2n[n+](-c3ccccc3)c(-c3c(Cl)cccc3Cl)s2)cc1	30	7	66*
CC(C)CS(=O)(=O)C1CN(C(=O)NCCCc2ccccc2)C1	/	/	-6
CCCCNc1c([N+](=O)[O-])cc(C)cc1[N+](=O)[O-]	4	0	76*
O=C(c1nc(-c2cnccn2)no1)N1CCC(Cc2ccccc2)CC1	/	/	-19
COc1cccc(OC)c1C(=O)Nc1ccc2c(c1)CCC(=O)N2Cc1ccccc1	/	/	-1
Cc1c(C(=N)C(C#N)C#N)c(=N)oc2c1ccc1ccccc12	4	3	70*
Cc1ccccc1-c1ccc(N2CCN(C(=O)c3ccccn3)CC2)nn1	/	/	-17
CCC(C(=O)Nc1nc(-c2ccccn2)cs1)c1ccccc1 (stereo unspecified)	/	/	100*
Cc1cc(C(O)CCNC(=O)Cn2c(=O)oc3ccccc32)c(C)o1 (stereo unspecified)	/	/	-8
Cc1ccc(-c2csc(/C(C#N)=N/Nc3ccc(Cl)cc3Cl)n2)cc1	/	/	1
O=C(NCCS(=O)(=O)N1CCc2ccccc2C1)c1c(F)cccc1Cl	/	/	-7
O=C(NC(Nc1nc2ccc([N+](=O)[O-])cc2s1)(C(F)(F)F)C(F)(F)F)c1ccccc1Cl	60*	3	9
CN(C)c1ccc2c(c1)C(=NO)c1ccccc1-2	/	/	53*
CCC(=O)N1CCc2ccc(NC(=O)COC)cc2C1	/	/	-11
N/C(=N\OC(=O)Cc1ccccc1)c1ccccn1	-2	-4	/
O=C(NC1CCN(c2nccs2)CC1)c1c(F)cccc1F	/	/	-13
O=C(NCc1ccccn1)[C@H]1CCCN(c2ccc(-c3ccco3)nn2)C1	/	/	3
Nc1cc(-c2ccccn2)[nH]n1	/	/	17
Cc1cc(=O)oc2cc(NC(=O)Cc3ccccc3)ccc12	1	-1	-7
COc1cc(NC(=O)Nc2ccccc2OC)c(OC)cc1NC(=O)CN1CCCCC1	-3	7	38
O=C(CSc1n[nH]c(-c2ccccn2)n1)Nc1cccc(Cl)c1Cl	/	/	38
SMILES	BJeLR viability	3CLpro inhibitor	PriA SSB inh
Nc1nn2c(-c3ccccn3)nnc2s1	/	/	60*
c1ccc(-c2cccc(-c3ccccn3)n2)nc1	49	-1	104*
O=C1/C(=C/c2ccco2)Oc2c1ccc1c2CN(Cc2ccccn2)CO1	/	/	97*
Cc1noc(C)c1S(=O)(=O)N[C@@H](C)Cc1ccoc1	/	/	-15
Cc1ccc(C(=O)COC(=O)CSc2cccc3cccnc23)c(C)c1	11	2	78*
O=C(C1=C(Nc2ccccc2)c2ccccc2S(=O)(=O)N1)c1ccccc1	-3	6	42*
O=C(CN1C(=O)CCC1=O)NCCn1nc(-c2ccccn2)c2c1CCCC2	/	/	-4
COCCn1c(C)cc(C2=NNC(=Nc3ccccc3)SC2)c1C	5	4	10
O=C(O)c1ccc(-c2sc(Nc3ccccc3)n[n+]2-c2ccc(F)cc2)cc1	-4	-4	-1
Oc1ccc(COCc2ccccc2)c2cccnc12	16	5	84*
Cc1nc(N2CCC(Cc3ccccc3)CC2)c2cc(-c3ccccc3)sc2n1	/	/	-12
COc1ccc(C(O)=C2C(=O)C(=O)N(c3cc(C)on3)C2c2ccccc2OC)cc1 (stereo unspecified)	/	/	-2
Cc1ccnc(Nc2ccc(NCCNC(=O)c3ccc(Br)o3)nn2)c1	/	/	62*
CC[C@H](C)/C=C(C)/C=C/C1=CC2=C(Cl)C(=O)[C@@](C)(OC(C)=O)C(=O)C2=CO1	7	/	/
Cn1nc(CNC(=O)c2cccn(C)c2=O)c2c1CCOC2	/	/	-30
NNc1nccc(Nc2ccccc2C(=O)O)n1	6	2	59*
O=C(c1csc(Nc2ccccc2)n1)N1CCN(c2ccccc2)CC1	/	/	21*
COc1cccc(NC(=O)c2ccc3c(O)c(S(=O)(=O)c4ccccc4)c(=O)[nH]c3c2)c1	-6	8	4
O=C(Cn1cnc(-c2ccc(F)cc2)cc1=O)N1CCN(Cc2ccccc2)CC1	/	/	-13
c1cncc(Nc2nc(-c3cccnc3)cs2)c1	4	-1	-1
O=C(NCC1CCN(C(=O)COc2ccccc2)CC1)NC1CCCCCC1	/	/	-5
Cc1cc(C)n(-c2ccc(N3CCN(C(=O)c4ccc(F)cc4Cl)CC3)nn2)n1	/	/	0
Oc1cccc2c(NC(=S)Nc3ccc(OC(F)F)cc3)cccc12	-4	3	54*
COc1ccc(-c2noc(-c3cccn(CC(=O)Nc4cccc(Cl)c4C)c3=O)n2)cc1OC	/	/	-11
Cc1c([N+](=O)[O-])cc(S(=O)(=O)NCCOc2ccc(F)cc2)cc1[N+](=O)[O-]	/	/	20
SMILES	BJeLR viability	3CLpro inhibitor	PriA SSB inh
O=C(Nc1nc(-c2ccccn2)cs1)C(c1ccccc1)c1ccccc1	/	/	37
C=CCNC(=O)C(=O)NCCc1ccc2c(c1)CCCN2CCC	/	/	29
Cc1ccc(S(=O)(=O)Nc2c(S(=O)(=O)c3ccc(C)cc3)c3nc4ccccc4nc3n2CCC(C)C)cc1	/	/	63*
CCc1ccnc(C(=O)Nc2nnc(CC)s2)c1	/	/	103*
Cc1ccc([N+](=O)[O-])cc1N(CC(=O)NC1CCCC1)S(C)(=O)=O	/	-1	1
CCCn1c(=O)c2sccc2n2c(CCCC(=O)Nc3ccc(Br)c(C)c3)nnc12	/	/	-1
COc1ccccc1N1CCN(C(=O)c2csc3nc(-c4ccc(F)cc4)cn23)CC1	/	/	20*
Cc1ncn(CCNC(=O)Nc2cccc(Cl)c2C)c(=O)c1C	/	/	-3
COc1ccc(CCNC(=O)CC2CSc3nc4c(c(=O)n32)CCC4)cc1OC (stereo unspecified)	/	/	-7
O=c1c2c3c(sc2[nH]c(=S)n1-c1nccs1)CCCC3	/	/	-2
CCOCC(=O)NCc1ccsc1	/	/	2
COc1ccc(C2CC(c3ccc(Br)cc3)=NN2C(=O)CSc2nnc3[nH]c(=O)cc(C)n23)cc1 (stereo unspecified)	/	/	-12
Nc1nc(C2C(=O)CCCC2=O)cs1	1	-6	58*
COc1cccc(CSc2nc(C)c(CC(=O)Nc3nccs3)c(=O)[nH]2)c1	/	/	-1
COc1ccc(C)cc1NC(=O)CC1CCCCN1S(=O)(=O)c1ccccc1 (stereo unspecified)	/	/	24
COc1ccc(Nc2c3c(nc4ccccc24)CCCC3)cc1OC	2	0	38
COc1cccc(-c2csc(=Nc3ccc(Cl)cc3)n2N2CCOCC2)c1	/	/	68*
CSc1ccc(Cn2nnc(C(=O)NCc3ccccc3)c2N)cc1	-5	3	-11
CC1CCCCC1=NNC(=S)NCCc1ccccc1 (stereo unspecified)	/	/	44*
Cc1c(-c2cccc(NC(=O)Nc3cccc(Cl)c3)c2)nc2ncccn12	/	/	-2
COc1ccccc1-n1nnc(C(=O)OCc2cccc(F)c2)c1C	/	/	-14
Cc1ccc(C(=O)NCc2ccnc(-c3ccsc3)c2)s1	/	/	-1
CC1C/C(=C/c2ccncc2)C(=O)/C(=C/c2ccncc2)C1 (stereo unspecified)	54*	-2	-4
CCOc1ccc(-n2nnc3c(N4CCN(S(=O)(=O)c5cc(OC)ccc5OC)CC4)ncnc32)cc1	/	/	14
O=C(Nc1nc(-c2ccccn2)cs1)c1ccc(N2CCOCC2)c([N+](=O)[O-])c1	/	/	92*
